Most compounds without a hit are left out; they make up all but 0.9% or so of the library.
PPARg SRC-3 ag = PPARgamma agonists recruiting SRC-3 coactivator, primary screen, biochemical | Peroxisome proliferator-activated receptor gamma (Homo sapiens), P37231 | biochemical PPARgamma/SRC-3 coactivator recruitment assay | activation, % at 8 µM | 0.26% of 200,000 active; in the data active means activation above about 23%
Target sequence (P37231 whole entry, looked up): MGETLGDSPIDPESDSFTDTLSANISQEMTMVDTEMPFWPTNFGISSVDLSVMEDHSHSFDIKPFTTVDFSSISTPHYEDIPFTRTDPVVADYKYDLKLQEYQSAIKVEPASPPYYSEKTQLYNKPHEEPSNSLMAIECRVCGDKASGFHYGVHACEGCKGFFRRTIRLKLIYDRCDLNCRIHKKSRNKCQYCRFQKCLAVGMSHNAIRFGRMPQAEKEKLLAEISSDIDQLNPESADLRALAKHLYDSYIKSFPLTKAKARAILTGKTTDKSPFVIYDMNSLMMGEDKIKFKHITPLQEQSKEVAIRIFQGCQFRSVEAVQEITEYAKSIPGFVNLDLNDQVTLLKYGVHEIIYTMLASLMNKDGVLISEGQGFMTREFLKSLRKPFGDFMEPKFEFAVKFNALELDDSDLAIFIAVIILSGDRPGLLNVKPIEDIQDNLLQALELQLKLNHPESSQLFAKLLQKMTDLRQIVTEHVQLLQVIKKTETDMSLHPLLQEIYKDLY
SRC1 TRFRET art = TR-FRET detection interference compounds, primary screen, artefact control for PPARgamma SRC-1 recruitment agonists, biochemical, TR-FRET emission ratio; TR-FRET detection artefact counter-screen; active compounds read high; TR-FRET ratio at 8 µM; 0.34% of 99,000 active; AID 1051, 2008; in the data active means TR-FRET ratio above about 2300
PPARg SRC-1 ag = PPARgamma agonists recruiting SRC-1 coactivator, primary screen, biochemical; 0.41% of 200,000 active; PPARgamma-SRC-1 coactivator recruitment biochemical assay; Peroxisome proliferator-activated receptor gamma (Homo sapiens), P37231; activation, % at 8 µM; in the data active means activation above about 19%
SRC3 TRFRET art = TR-FRET detection interference compounds, artefact control for PPARgamma SRC-3 recruitment agonists, biochemical, TR-FRET ratio. TR-FRET artefact counter-screen, PPARgamma/SRC-3 format; active compounds read high. TR-FRET ratio at 8 µM. 0.39% of 99,000 active. AID 1048, 2008
PPARg SRC-2 ag = agonists of PPARg-SRC-2 recruitment, primary screen, biochemical, HTS; Peroxisome proliferator-activated receptor gamma (Homo sapiens), P37231; PPARgamma LBD-SRC-2 recruitment; activation, % at 8 µM; 0.34% of 200,000 active; AID 1032, 2008; in the data active means activation above about 22%
SRC2 TRFRET art = TR-FRET signal artefacts, primary screen, artefact control for PPARgamma SRC-2 agonist project, biochemical; TR-FRET artefact counter-screen; active compounds read high; TR-FRET ratio at 8 µM; 0.4% of 200,000 active; AID 1049, 2008
A number is an active result; 0 = inactive; - = no result given. Unless noted, no stated cut-off is given here; in the data, active means TR-FRET ratio above about 2000; inactive means the rest.

SMILES | PPARg SRC-3 ag | SRC1 TRFRET art | PPARg SRC-1 ag | SRC3 TRFRET art | PPARg SRC-2 ag | SRC2 TRFRET art
O=C(COC(=O)c1ccccc1NC(=O)c1ccco1)NC1CCS(=O)(=O)C1 (stereo unspecified) | 0 | 0 | 0 | 0 | 0 | 0
O=C(Nc1ccc(F)cc1F)c1csc(-c2ccncc2)n1 | 0 | 0 | 0 | 0 | 0 | 0
CCOc1ccc(NC(=O)Nc2cc(-c3ccccc3)sc2C(=O)OC)cc1 | 0 | 0 | 0 | 0 | 0 | 0
CCn1c(-c2nn(C)cc2Cl)n[nH]c1=S | 0 | 0 | 0 | 0 | 0 | 0
Cc1ccc(CNC(=O)COc2ccc(C(=O)c3ccc(F)cc3)cc2)cc1 | 0 | 2702 | 39.1 | 0 | 0 | 0
O=C(N/N=C/c1sc(N2CCOCC2)nc1-c1ccccc1)c1ccccc1O | 0 | 0 | 0 | 0 | 0 | 0
O=C(CCC1CCCN(C(=O)C2=CCCCC2)C1)N1CCN(c2ccccn2)CC1 (stereo unspecified) | 0 | 0 | 25 | 0 | 0 | 0
O=C(Nc1nc(-c2ccc(S(=O)(=O)N3CCOCC3)cc2)cs1)c1ccccc1 | 0 | - | 0 | - | 0 | 2397
CCc1ccc(N/C(N)=N/c2nc(CSc3ccccn3)cc(=O)[nH]2)cc1 | 0 | 0 | 0 | 2114 | 0 | 0
Cc1ccc(S(=O)(=O)N2CCCN(S(=O)(=O)c3ccc4c(c3)OCCO4)CC2)cc1 | 0 | - | 0 | - | 0 | 0
Cc1ccc(-c2[nH]c3ccccc3c2SCCNC(=O)c2cc3ccccc3oc2=O)cc1 | 0 | 0 | 0 | 0 | 0 | 0
Cc1cc(C)c(C(=O)CSc2nnc(-c3ccccc3Br)o2)cc1C | 0 | - | 27 | - | 0 | 0
Cc1cc(C)c(C(=O)Nc2ccc(Br)c(C(F)(F)F)c2)c(C)c1 | 0 | 0 | 0 | 0 | 0 | 0
Clc1ccc(-c2ccc(-c3nn4c(-c5ccco5)nnc4s3)o2)cc1 | 0 | - | 0 | - | 0 | 0
COc1cccc(C(=O)Nc2nc(-c3ccc(S(=O)(=O)N4CCOCC4)cc3)cs2)c1 | 0 | - | 0 | - | 0 | 2385
COCc1cc(C)nc(Nc2ccc(C)cc2C)c1C#N | 0 | - | 0 | - | 0 | 1983
CSc1cccc(NC(=S)N2CCC(N(C)C3CCCC3)CC2)c1 | 0 | 0 | 0 | 0 | 0 | 0
COc1ccc(OC)c(/C=N\NC(=O)CC(=O)NCCc2ccccc2)c1 | 0 | 2318 | 0 | 0 | 0 | 0
COc1ccc(C(=O)Nn2c(SCC(=O)c3ccc(Cl)cc3)nc3ccccc3c2=O)cc1 | 0 | - | 0 | - | 0 | 2000
Oc1ccc(C2Nc3cccc4cccc(c34)N2)c(O)c1 | 31 | - | 30 | - | 0 | 0
CN(C)S(=O)(=O)c1ccc(Cl)c(NC(=O)CSc2nnnn2-c2ccc(O)cc2)c1 | 0 | 0 | 0 | 0 | 0 | 2002
CC(C)(C)C1CCc2c(sc(NC(=O)c3cccs3)c2C(N)=O)C1 (stereo unspecified) | 0 | - | 0 | - | 24 | 0
O=C(CCCn1c(=S)[nH]c2cc3c(cc2c1=O)OCO3)N1CCN(c2ccccc2F)CC1 | 0 | - | 0 | - | 0 | 0
Nc1nc(-c2ccc(Cl)cc2)nn1C(=O)c1cccs1 | 0 | 0 | 0 | 0 | 0 | 0
COc1ccc(C2=NN(C(=O)CSc3nc4ccccc4s3)C(c3ccc(OC)cc3)C2)cc1 (stereo unspecified) | 0 | 0 | 0 | 0 | 0 | 0
SMILES | PPARg SRC-3 ag | SRC1 TRFRET art | PPARg SRC-1 ag | SRC3 TRFRET art | PPARg SRC-2 ag | SRC2 TRFRET art
COc1cccc(N/C(N)=N/c2nc(CSc3ccccn3)cc(=O)[nH]2)c1 | 0 | 0 | 0 | 0 | 0 | 0
Cc1cc(=O)[nH]c2c1c(C)nn2C1CCCC1 | 0 | - | 0 | - | 73 | 4512
CC(Nc1ccc2c(c1)OCCO2)C(=O)N1c2ccccc2CC1C (stereo unspecified) | 0 | 0 | 0 | 0 | 0 | 0
CC(=O)c1cnc(-c2ccccn2)s1 | 0 | 0 | 0 | 0 | 0 | 0
N#Cc1ccc(/C=N/N=C(N)N)cc1 | 26 | - | 0 | - | 0 | 0
CCC(C)NC(=O)Cn1c(=O)n(CCCC(=O)NCc2ccccc2Cl)c(=O)c2ccccc21 (stereo unspecified) | 0 | - | 0 | - | 22 | 0
O=C(C1=C[C@@H](c2ccc(C(F)(F)F)cc2)C[C@@H](OCCCCO)O1)N1CCN(Cc2ccc3c(c2)OCO3)CC1 | 32 | 0 | 0 | 0 | 0 | 0
O=C(CSc1nnc(-c2ccc(F)cc2)c2ccccc12)Nc1cccc(Cl)c1 | 0 | 2670 | 0 | 3308 | 0 | 2527
O=c1c2cnn(-c3ccccc3)c2nc(-c2cccs2)n1-c1cccc(Cl)c1 | 0 | 0 | 0 | 2389 | 0 | 0
O=C(CSc1nnc(C2CC2)n1Cc1ccco1)NCC(F)(F)F | 0 | 2315 | 0 | 0 | 0 | 0
Cn1c(=O)c2[nH]c(-c3ccccc3Cl)c(O)c2n(C)c1=O | 0 | 0 | 0 | 0 | 0 | 0
COc1cccc(-c2ccc(C#N)c(SCC(=O)NCc3ccco3)n2)c1 | 0 | 0 | 0 | 0 | 0 | 1980
Cc1ccc(S(=O)(=O)NC(=O)COc2ccccc2)cc1 | 0 | 0 | 21.3 | 0 | 0 | 0
CC(C)c1ccc(OCc2ccc(C(=O)NN3CCN(C)CC3)o2)cc1 | 0 | 0 | 0 | 0 | 0 | 0
CCc1nc(SCC(=O)NCCc2ccccc2)c2oc3ccccc3c2n1 | 0 | - | 0 | - | 0 | 2202
S=C(c1ccc(-c2cccc(Cl)c2)o1)N1CCOCC1 | 0 | 0 | 0 | 0 | 0 | 0
C=CCc1c(NCCO)nc(C)[nH]c1=O | 0 | 0 | 0 | 0 | 0 | 0
O=C1Nc2ccc(Cl)cc2C12Nc1ccccc1-c1nnc(SCc3ccccc3F)nc1O2 (stereo unspecified) | 0 | 2406 | 0 | 0 | 0 | 0
Cc1ccsc1/C=C1\SC(N)=NC1=O | 0 | - | 0 | - | 0 | 0
COc1ccc(C2C(C(C)=O)=C(O)C(=O)N2c2nccs2)cc1OC (stereo unspecified) | 0 | 0 | 0 | 0 | 0 | 0
COc1ccc2c(c1)oc(=O)c1ccccc12 | 0 | 0 | 0 | 0 | 0 | 0
Cc1nnc(SCc2ccccc2)n1N | 0 | 0 | 22 | 0 | 0 | 0
COc1cccc(-c2noc(CCCC(=O)Nc3ccc(C(N)=O)cc3)n2)c1 | 0 | 0 | 0 | 0 | 0 | 0
COc1ccc(/C=N/NC(=O)c2ccccc2F)cc1CN1CCN(c2ccc(F)cc2)CC1 | 0 | 0 | 0 | 0 | 0 | 0
Cc1nnc2sc(-c3ccc(NC(=O)c4ccc(-c5ccc(Cl)cc5Cl)o4)cc3)nn12 | 0 | - | 19 | - | 0 | 0
O=C(CC1CCCC1)Nc1ccc2c(c1)CCC2 | 0 | - | 0 | - | 57 | 0
Cc1cc2cc(CNC(=O)c3ccc(S(=O)(=O)N(C)C)cc3)ccc2n1C | 0 | - | 0 | - | 0 | 2108
Cc1[nH]nc2c1C(c1ccsc1C)C(C#N)=C(N)O2 (stereo unspecified) | 0 | - | 0 | - | 0 | 0
